PubChem BioAssay (NCI)
Several values for one entry are separate records, joined by “and”; a condition that tells them apart may be missing. Equal values may be shown once. About 83,000 compounds went through this panel and 20% of them were active in at least one assay; those are over-represented in the sample as a whole.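 96-well plates, one dose, 48 hours. Percent growth reported; active if below 10.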 Activity calls are given as the source filed them.

Assays:
Test in all cases: NCI-60 one-dose screen, 48 h (100 = growth as untreated, 0 = no growth, -100 = all killed)
Details in all cases: 10 µM unless noted
SR leukemia = test system: SR leukemia
RPMI-8226 leukemia = test system: RPMI-8226 leukemia
OVCAR-8 ovarian = test system: OVCAR-8 ovarian
OVCAR-5 ovarian = test system: OVCAR-5 ovarian
OVCAR-4 ovarian = test system: OVCAR-4 ovarian
SK-OV-3 ovarian = test system: SK-OV-3 ovarian
IGROV1 ovarian = test system: IGROV1 ovarian
OVCAR-3 ovarian = test system: OVCAR-3 ovarian
HS 578T breast = test system: HS 578T breast
NCI/ADR-RES ovarian = test system: NCI/ADR-RES ovarian
T-47D breast = test system: T-47D breast
BT-549 breast = test system: BT-549 breast
MDA-MB-435 melanoma = test system: MDA-MB-435 melanoma
SW-620 colon = test system: SW-620 colon
MCF7 breast = test system: MCF7 breast
HCT-116 colon = test system: HCT-116 colon
HCC-2998 colon = test system: HCC-2998 colon
KM12 colon = test system: KM12 colon

| SMILES | growth (SR leukemia) | growth (RPMI-8226 leukemia) | growth (OVCAR-8 ovarian) | growth (OVCAR-5 ovarian) | growth (OVCAR-4 ovarian) | growth (SK-OV-3 ovarian) | growth (IGROV1 ovarian) | growth (OVCAR-3 ovarian) | growth (HS 578T breast) | growth (NCI/ADR-RES ovarian) | growth (T-47D breast) | growth (BT-549 breast) | growth (MDA-MB-435 melanoma) | growth (SW-620 colon) | growth (MCF7 breast) | growth (HCT-116 colon) | growth (HCC-2998 colon) | growth (KM12 colon) |
| --- | --- | --- | --- | --- | --- | --- | --- | --- | --- | --- | --- | --- | --- | --- | --- | --- | --- | --- |
| C#CCn1cnc2cnc(Nc3cccc(NC(=O)CCl)c3)nc21 | 1.67% [6.25 µM] (active) | -14.9% [6.25 µM] (active) | 8.6% [6.25 µM] (active) | 14.8% [6.25 µM] (inactive) | 13% [6.25 µM] (inactive) | 15.3% [6.25 µM] (inactive) | -38.1% [6.25 µM] (active) | -44.9% [6.25 µM] (active) | 10.4% [6.25 µM] (inactive) | 2.34% [6.25 µM] (active) | 5.42% [6.25 µM] (active) | 3.26% [6.25 µM] (active) | -19.6% [6.25 µM] (active) | 0.405% [6.25 µM] (active) | -6.48% [6.25 µM] (active) | -30.2% [6.25 µM] (active) | -11.4% [6.25 µM] (active) | -2.39% [6.25 µM] (active) |
| N=c1ccccn1CCO | 87.7% (inactive) | 98.3% (inactive) | 104% (inactive) | 99% (inactive) | 122% (inactive) | 100% (inactive) | 112% (inactive) | 121% (inactive) | 110% (inactive) | 116% (inactive) | 103% (inactive) | 113% (inactive) | 113% (inactive) | 114% (inactive) | 102% (inactive) | 100% (inactive) | 94.6% (inactive) | 112% (inactive) |
| COC(=O)c1[nH]nc(OC)c1C1(C(C#N)c2nc3ccccc3s2)CCCc2ccccc21 (stereo not given) | 99.8% (inactive) | 94.7% (inactive) | 100% (inactive) | 80.3% (inactive) | 103% (inactive) | 87% (inactive) | 79% (inactive) | 98.6% (inactive) | 99.2% (inactive) | 101% (inactive) | 84.1% (inactive) | 88.2% (inactive) | 104% (inactive) | 104% (inactive) | 84.8% (inactive) | 104% (inactive) | 102% (inactive) | 97% (inactive) |
| COc1ccc(C/C(C)=C(/c2ccc(OCCN3CCCC3)cc2)c2ccc(OC(=O)NCc3ccccc3)cc2)cc1 | -22.6% (active) | 66.7% (inactive) | 89.4% (inactive) | 81% (inactive) | 81.6% (inactive) | 104% (inactive) | 101% (inactive) | 89.8% (inactive) | 81.1% (inactive) | 97.1% (inactive) | 51% (inactive) | 82.5% (inactive) | 73% (inactive) | 95.3% (inactive) | 30.7% (inactive) | 39.6% (inactive) | 87.8% (inactive) | 90.7% (inactive) |
| N#C/C(=C\c1ccc(Br)cc1)n1nnc2c(F)cccc21 | 23.1% (inactive) | -20.2% (active) | 7.76% (active) | 1.16% (active) | 14.1% (inactive) | 40.7% (inactive) | -24.3% (active) | -51.1% (active) | 11% (inactive) | 2.56% (active) | 14.2% (inactive) | 12% (inactive) | -26.8% (active) | -22.1% (active) | 12.7% (inactive) | -27.5% (active) | -38.4% (active) | 4.37% (active) |
| CCN(CC)CCOc1ccc(/C(=C(\Cl)c2ccccc2)c2ccccc2)cc1 | 17.4% (inactive) and 85.1% (inactive) | -21.2% (active) and 88.8% (inactive) | 67.2% (inactive) and 104% (inactive) | 47.5% (inactive) and 72.4% (inactive) | 55.5% (inactive) and 47.4% (inactive) | 45.5% (inactive) and 80.8% (inactive) | 53.6% (inactive) | 76.9% (inactive) and 118% (inactive) | 55% (inactive) | 59.3% (inactive) and 92.9% (inactive) | 23.4% (inactive) and 48.9% (inactive) | 43.4% (inactive) and 92.6% (inactive) | 7.34% (active) | -55% (active) | 16.2% (inactive) and 27.4% (inactive) | 11.4% (inactive) and 57.8% (inactive) | 35.7% (inactive) and 98.3% (inactive) | 21.8% (inactive) and 75.9% (inactive) |
| N#CSc1c[nH]c2ccc(/C=C/C(=O)/C=C(/C=C/c3ccc4[nH]cc(SC#N)c4c3)OB(F)F)cc12 | -25.1% (active) | -12.2% (active) | -21.6% (active) | 17% (inactive) | 1% (active) | 98.4% (inactive) | -55.5% (active) | -52.8% (active) | 26.8% (inactive) | 10.9% (inactive) | -7.65% (active) | -10.2% (active) | -77.4% (active) | 2.13% (active) | 7.23% (active) | -49.5% (active) | 31.9% (inactive) | 19.6% (inactive) |
| CC(=NCc1ccccc1)c1ccc(O)cc1O | 93.5% (inactive) | 96.6% (inactive) | 103% (inactive) | 104% (inactive) | 101% (inactive) | 103% (inactive) | 105% (inactive) | 103% (inactive) | 112% (inactive) | 98.4% (inactive) | 92.2% (inactive) | 91.9% (inactive) | 114% (inactive) | 109% (inactive) | 97.8% (inactive) | 104% (inactive) | 92.5% (inactive) | 104% (inactive) |
| COc1ccc(-c2cc(=O)c3c(O)cc(O)cc3o2)cc1 | 59.9% (inactive) and 69.1% (inactive) | 87.6% (inactive) and 87.3% (inactive) | 103% (inactive) and 90.2% (inactive) | 112% (inactive) and 130% (inactive) | 118% (inactive) and 102% (inactive) | 112% (inactive) and 135% (inactive) | 125% (inactive) and 113% (inactive) | 112% (inactive) and 81% (inactive) | 120% (inactive) and 97% (inactive) | 99.6% (inactive) and 99.1% (inactive) | 101% (inactive) and 100% (inactive) | 109% (inactive) | 96.3% (inactive) and 96.5% (inactive) | 106% (inactive) and 105% (inactive) | 117% (inactive) and 106% (inactive) | 103% (inactive) and 94.5% (inactive) | 102% (inactive) and 104% (inactive) | 91% (inactive) and 93.1% (inactive) |
| COc1ccc(/C=C2\COc3ccc(O)c(O)c3C2=O)c(OC)c1OC | 9.47% (active) | -23.6% (active) | 8.41% (active) | 36.2% (inactive) | 27.8% (inactive) | 67% (inactive) | 16.9% (inactive) | 9.03% (active) | 27.9% (inactive) | 27% (inactive) | 12.1% (inactive) | 46.9% (inactive) | 8.59% (active) | 9.64% (active) | 14.8% (inactive) | 14.6% (inactive) | 65.6% (inactive) | 33.5% (inactive) |
| COc1cc2cc(NCc3ccncc3)nc(C)c2cc1OC | 70.9% (inactive) | 106% (inactive) | 91.5% (inactive) | 80.7% (inactive) | 94.4% (inactive) | 77.6% (inactive) | 113% (inactive) | 107% (inactive) | 83.5% (inactive) | 97.2% (inactive) | 71.2% (inactive) | 77.9% (inactive) | 106% (inactive) | 107% (inactive) | 93.4% (inactive) | 93.1% (inactive) | 106% (inactive) | 109% (inactive) |
| O=C1Nc2ccccc2/C1=C/c1cccn1CCCCCn1c2ccccc2c(=O)c2ccccc21 | 76.1% (inactive) | 22.1% (inactive) | 45.6% (inactive) | 82.6% (inactive) | 57.1% (inactive) | 90.4% (inactive) | 73% (inactive) | 70.9% (inactive) | 90.5% (inactive) | 60.9% (inactive) | 1.55% (active) | 65.5% (inactive) | 93.6% (inactive) | 100% (inactive) | 1.17% (active) | 69.8% (inactive) | 42.5% (inactive) | 12.1% (inactive) |
| COc1ccc(-c2csc(NC(=O)CN3CCN(CCO)CC3)n2)cc1NS(=O)(=O)c1cccc2c(N(C)C)cccc12 | -6.12% (active) | 36% (inactive) | 84.1% (inactive) | 97% (inactive) | 68.2% (inactive) | 90.7% (inactive) | 77.3% (inactive) | 79.5% (inactive) | 65.7% (inactive) | 93.3% (inactive) | 72% (inactive) | 82.1% (inactive) | 57.3% (inactive) | 84.1% (inactive) | 59.6% (inactive) | 73.5% (inactive) | 73.2% (inactive) | 77.2% (inactive) |
| CCCO/N=C/c1ccccn1 | 93.4% (inactive) | 101% (inactive) | 103% (inactive) and 107% (inactive) | 106% (inactive) and 100% (inactive) | 97.4% (inactive) | 101% (inactive) and 89.7% (inactive) | 107% (inactive) and 101% (inactive) | 105% (inactive) and 113% (inactive) | 102% (inactive) and 104% (inactive) | 101% (inactive) and 99.5% (inactive) | 107% (inactive) and 93.9% (inactive) | 90.8% (inactive) | 107% (inactive) and 105% (inactive) | 102% (inactive) and 110% (inactive) | 89.2% (inactive) and 92.4% (inactive) | 102% (inactive) | 110% (inactive) and 105% (inactive) | 101% (inactive) and 103% (inactive) |
| Cc1ccc(/C=C/c2c(C(=O)/C=C/c3ccccc3)c(C)nc3ccccc23)cc1 | 12.7% (inactive) | -7.87% (active) | 1.99% (active) | 1.05% (active) | 39.9% (inactive) | 70.1% (inactive) | 11.3% (inactive) | -22% (active) | 35.6% (inactive) | 8.38% (active) | 16.1% (inactive) | 41.5% (inactive) | -45.4% (active) | 3.35% (active) | 12.6% (inactive) | -54.7% (active) | 20.6% (inactive) | 13.1% (inactive) |
